Experimental data published in PubChem BioAssay (EPA / NIEHS).
Records with an inconclusive call do not appear. Active and inactive are the calls of the source. Rule for the calls, unless noted: active = hit-call score of the fitted dose curve at least 0.9, where 1 is the maximum; inactive = score below 0.9.

Key:
[1] = ATG_M_61_XSP2: Attagene TRANS-FACTORIAL Multi-Species (XSP2) HepG2 Assay for M61 Transcription Factor (Internal Marker) (AID 2283835);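 note: reporter mRNA of an internal background marker read by RT-PCR and capillary electrophoresis; active means a rise in signal above the DMSO baseline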
How it was run: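 HepG2 cells transiently transfected with multiple GAL4-UAS reporter units; 3 nM 6-alpha-fluorotestosterone and 1.5 nM norgestrel present to stimulate androgen receptor. After 24 h compound exposure, reporter mRNA measured by RT-PCR and capillary electrophoresis fluorescence, gain-of-signal versus DMSO baseline.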

[2] = target: zebrafish Thyroid Hormone Receptor beta (TRb), thrb (gene 30607) (UniProt Q9PVE4); assay: ATG_zfTRb_XSP2: Attagene TRANS-FACTORIAL Multi-Species (XSP1) HepG2 Assay for zebrafish Thyroid Hormone Receptor beta (TRb) (AID 2283836; active = hit-call score of the fitted dose curve at least 0.9, where 1 is the maximum)
How it was run: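 HepG2 cells transiently transfected with chimeric zebrafish TRb-GAL4 reporter units, dosed 24 h with 3 nM 6-alpha-fluorotestosterone and 1.5 nM norgestrel present. Reporter mRNA quantified by RT-PCR and capillary electrophoresis; gain fitted against DMSO.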

[3] = target: frog Thyroid hormone Receptor alpha (TRa), thra-a (gene 397942) (UniProt P15204); assay: ATG_frTRa_XSP2: Attagene TRANS-FACTORIAL Multi-Species (XSP2) HepG2 Assay for frog Thyroid hormone Receptor alpha (TRa) (AID 2283839; active = hit-call score of the fitted dose curve at least 0.9, where 1 is the maximum)
How it was run: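 Reporter transcripts were measured by RT-PCR with capillary electrophoresis after 24 h dosing of HepG2 carrying transiently transfected multi-reporter units, including a chimeric frog TRa-GAL4 construct. Activity was taken as increase over DMSO vehicle.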

[4] = test system: Sodium/Iodide Symporter (NIS), SLC5A5 (gene 6528); assay: CPHEA_Stoker_NIS_Inhibition_RAIU: CPHEA's Radioactive Iodide Uptake (RAIU) Assay for Sodium/Iodide Symporter (NIS) Inhibition, Stoker and Laws Labs (AID 2283841; active = hit-call score of the fitted dose curve at least 0.9, where 1 is the maximum)
How it was run: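 hNIS-HEK293T-EPA cells incubated 2 h at room temperature with compound (0.001–100 uM, 0.5% DMSO) and 329 pM final 125I in HBSS/10 mM HEPES, pH 7.4. Intracellular 125I counted; normalised to DMSO maximal uptake, triplicate, three biological replicates.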

[5] = ATG_XTT_Cytotoxicity_XSP2: Cytotoxicity Assessment in the Attagene TRANS-FACTORIAL Multi-Species (XSP2) HepG2 Assay (AID 2283837; active = hit-call score of the fitted dose curve at least 0.9, where 1 is the maximum)
How it was run: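 HepG2 cells, transiently transfected with multiple reporter constructs, exposed to chemical for 24 h. Cell number assessed with XTT fluorescence read-out; loss of signal fitted relative to DMSO.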

[6] = target: human Thyroid hormone Receptor beta (TRb), THRB (gene 7068) (UniProt P10828); assay: ATG_hTRb_XSP2: Attagene TRANS-FACTORIAL Multi-Species (XSP2) HepG2 Assay for human Thyroid hormone Receptor beta (TRb) (AID 2283840; active = hit-call score of the fitted dose curve at least 0.9, where 1 is the maximum;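 note: actives raise reporter mRNA so potency reflects agonist-like gain of signal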)
How it was run: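 Activity of exogenous human TRb–Gal4 fusion measured by reporter mRNA from RT-PCR and capillary electrophoresis, 24 h after dosing transfected HepG2. 6-alpha-fluorotestosterone (3 nM) and norgestrel (1.5 nM) present. Gain-of-signal fit relative to DMSO.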

[7] = CPHEA_Stoker_NIS_Cytotoxicity: Cytotoxicity Assessment for CPHEA's Radioactive Iodide Uptake (RAIU) Assay for Sodium/Iodide Symporter (NIS) Inhibition, Stoker and Laws Labs (AID 2283897; active = hit-call score of the fitted dose curve at least 0.9, where 1 is the maximum)
How it was run: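 hNIS-HEK293T-EPA cells, human NIS expressed in HEK293T, treated 2 h with chemicals (0.001–100 uM, 0.5% final DMSO). ATP content read by CellTiter-Glo luminescence; loss of signal analysed relative to DMSO.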

PGR (gene 5241) = PGR (gene 5241) (UniProt P06401); assay: TOX21_PR_BLA_Followup_Antagonist_ratio: Tox21 HEK293 Progesterone Receptor (PR) Antagonism Beta-lactamase Follow-Up Assay, Ratio (AID 2283934; active = hit-call score of the fitted dose curve at least 0.9, where 1 is the maximum)
How it was run: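 PR-UAS-bla HEK293T cells, 3,000/well in 2% charcoal-stripped FBS, given compound plus 1nM R5020 agonist for 16 hr at 37C. Beta-lactamase FRET substrate 2 hours, ratio cleaved/uncleaved fluorescence; viability by CellTiter-Glo in same wells.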

[8] = CEETOX_H295R_11DCORT_noMTC: CeeTox H295R High-throughput Steroidogenesis Assay for 11-Deoxycortisol (11DCORT), maximum tolerated concentration (MTC) filtered results only (AID 2283911); conditions: actives raise or lower the signal
How it was run: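 Values carry no filtering for maximum tolerated concentration: medium from forskolin-primed (10 uM, 48 h) H295R cells after 48 h chemical exposure (0.1% DMSO) was MTBE-extracted, and 11-deoxycortisol quantified by reverse-phase HPLC-MS/MS. Fitting was bidirectional against DMSO.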

[9] = CEETOX_H295R_OHPREG_noMTC: CeeTox H295R High-throughput Steroidogenesis Assay for OH-Pregnenolone (OHPREG), maximum tolerated concentration (MTC) filtered results only (AID 2283912); conditions: actives raise or lower the signal
How it was run: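 H295R human adrenal cells, forskolin-prestimulated (10 uM, 48 h), then exposed to test chemical in 0.1% DMSO for 48 h. 17alpha-hydroxypregnenolone in medium measured by HPLC-MS/MS after MTBE extraction; bidirectional fit versus DMSO, concentrations not MTC-filtered.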

[10] = CEETOX_H295R_OHPROG_noMTC: CeeTox H295R High-throughput Steroidogenesis Assay for OH-Progesterone (OHPROG), maximum tolerated concentration (MTC) filtered results only (AID 2283914); conditions: actives raise or lower the signal
How it was run: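 H295R human adrenal cells prestimulated 48 h with 10 uM forskolin, then exposed 48 h to test chemical (0.1% DMSO final). Medium 17alpha-hydroxyprogesterone extracted with MTBE, quantified by HPLC-MS/MS; bidirectional fit versus DMSO, concentrations not MTC-filtered.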

[11] = CEETOX_H295R_CORTISOL_noMTC: CeeTox H295R High-throughput Steroidogenesis Assay for Cortisol, maximum tolerated concentration (MTC) filtered results only (AID 2283916); conditions: actives raise or lower the signal
How it was run: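 H295R adrenal cells were pre-stimulated 48 h with 10 uM forskolin, then exposed 48 h to test chemical in 0.1% DMSO. Medium cortisol was measured by MTBE extraction and HPLC-MS/MS; bidirectional fit versus DMSO, concentrations not MTC-filtered.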

[12] = CEETOX_H295R_CORTIC_noMTC: CeeTox H295R High-throughput Steroidogenesis Assay for Corticosterone (CORTIC), maximum tolerated concentration (MTC) filtered results only (AID 2283917); conditions: actives raise or lower the signal
How it was run: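 H295R, 10 uM forskolin prestim 48 h → test chem (0.1% DMSO final) 48 h → media MTBE extraction → HPLC-MS/MS corticosterone. Bidirectional fit vs DMSO baseline; no MTT-based MTC filtering.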

[13] = CEETOX_H295R_DOC_noMTC: CeeTox H295R High-throughput Steroidogenesis Assay for DOC, maximum tolerated concentration (MTC) filtered results only (AID 2283918); conditions: actives raise or lower the signal
How it was run: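 H295R cells prestimulated 48 h with 10 uM forskolin, then exposed 48 h to test chemical (0.1% DMSO final). Medium 11-deoxycorticosterone extracted with MTBE, quantified by HPLC-MS/MS; bidirectional fit versus DMSO, concentrations not MTC-filtered.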

[14] = CEETOX_H295R_ESTRADIOL_noMTC: CeeTox H295R High-throughput Steroidogenesis Assay for Estradiol, maximum tolerated concentration (MTC) filtered results only (AID 2283919); conditions: actives raise or lower the signal
How it was run: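 H295R human adrenal cells pre-stimulated 48 h with 10 uM forskolin, then exposed 48 h to chemical (0.1% DMSO final). Estradiol in medium measured by HPLC-MS/MS after MTBE extraction and dansyl derivatization; bidirectional fit versus DMSO, concentrations not MTT-filtered.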

[15] = CEETOX_H295R_PROG_noMTC: CeeTox H295R High-throughput Steroidogenesis Assay for Progesterone (PROG), maximum tolerated concentration (MTC) filtered results only (AID 2283920); conditions: actives raise or lower the signal
How it was run: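 H295R human adrenal cells were prestimulated 48 h with 10 uM forskolin, then exposed 48 h to test chemical (0.1% DMSO final). Progesterone in medium was quantified by HPLC-MS/MS; bidirectional fitting versus DMSO, concentrations not MTC-filtered.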

[16] = CEETOX_H295R_ESTRONE_noMTC: CeeTox H295R High-throughput Steroidogenesis Assay for Estrone, maximum tolerated concentration (MTC) filtered results only (AID 2283921); conditions: actives raise or lower the signal
How it was run: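 H295R cells prestimulated 48 h with 10 uM forskolin, then exposed 48 h to chemical in 0.1% DMSO; medium estrone measured by HPLC-MS/MS after MTBE extraction and dansyl derivatization, fitted bidirectionally versus DMSO without MTT-based MTC filtering.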

[17] = CEETOX_H295R_ANDR_noMTC: CeeTox H295R High-throughput Steroidogenesis Assay for Androstenedione (ANDR), maximum tolerated concentration (MTC) filtered results only (AID 2283915); conditions: actives raise or lower the signal
How it was run: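 H295R cells, passage 10 or below, prestimulated 48 h with 10 uM forskolin, then exposed 48 h to chemical in 0.1% DMSO. Medium androstenedione extracted with MTBE, quantified by HPLC-MS/MS; concentrations not MTC-filtered; bidirectional fit versus DMSO.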

[18] = CEETOX_H295R_TESTO_noMTC: CeeTox H295R High-throughput Steroidogenesis Assay for Testosterone (TESTO), maximum tolerated concentration (MTC) filtered results only (AID 2283924); conditions: actives raise or lower the signal
How it was run: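 H295R cells prestimulated 48 h with 10 uM forskolin, then exposed 48 h to chemicals in 0.1% DMSO final. Testosterone in medium quantified by MTBE extraction and HPLC-MS/MS; bidirectional fit versus DMSO, concentrations […] filtered by MTT-based maximum tolerated concentration.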

zebrafish Thyroid Hormone Receptor beta (TRb), thrb (gene 30607), sequence (Q9PVE4 whole entry, looked up, the tested form may be a part): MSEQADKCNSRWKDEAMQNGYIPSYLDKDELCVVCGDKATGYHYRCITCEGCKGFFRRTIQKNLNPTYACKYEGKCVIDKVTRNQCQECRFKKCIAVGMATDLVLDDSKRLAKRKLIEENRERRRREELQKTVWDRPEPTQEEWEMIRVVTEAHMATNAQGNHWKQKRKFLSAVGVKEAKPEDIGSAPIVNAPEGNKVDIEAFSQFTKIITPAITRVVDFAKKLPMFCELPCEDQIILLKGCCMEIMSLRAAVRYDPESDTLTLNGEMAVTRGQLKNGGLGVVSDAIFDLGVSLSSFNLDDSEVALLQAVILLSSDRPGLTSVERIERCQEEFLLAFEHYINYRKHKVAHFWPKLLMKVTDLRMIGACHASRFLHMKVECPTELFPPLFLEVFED
frog Thyroid hormone Receptor alpha (TRa), thra-a (gene 397942), sequence (P15204 whole entry, looked up, the tested form may be a part): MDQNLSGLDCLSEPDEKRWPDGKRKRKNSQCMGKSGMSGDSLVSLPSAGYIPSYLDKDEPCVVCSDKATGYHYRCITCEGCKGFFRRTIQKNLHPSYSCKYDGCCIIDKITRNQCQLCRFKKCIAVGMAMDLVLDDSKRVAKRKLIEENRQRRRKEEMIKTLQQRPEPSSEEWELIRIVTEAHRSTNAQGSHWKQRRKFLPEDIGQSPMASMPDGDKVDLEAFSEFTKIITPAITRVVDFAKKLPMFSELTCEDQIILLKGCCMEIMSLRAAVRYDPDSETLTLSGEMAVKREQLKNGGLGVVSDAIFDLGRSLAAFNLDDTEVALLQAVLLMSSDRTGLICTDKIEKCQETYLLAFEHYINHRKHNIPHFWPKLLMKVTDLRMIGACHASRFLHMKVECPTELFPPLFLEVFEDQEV
human Thyroid hormone Receptor beta (TRb), THRB (gene 7068), sequence (P10828 whole entry, looked up, the tested form may be a part): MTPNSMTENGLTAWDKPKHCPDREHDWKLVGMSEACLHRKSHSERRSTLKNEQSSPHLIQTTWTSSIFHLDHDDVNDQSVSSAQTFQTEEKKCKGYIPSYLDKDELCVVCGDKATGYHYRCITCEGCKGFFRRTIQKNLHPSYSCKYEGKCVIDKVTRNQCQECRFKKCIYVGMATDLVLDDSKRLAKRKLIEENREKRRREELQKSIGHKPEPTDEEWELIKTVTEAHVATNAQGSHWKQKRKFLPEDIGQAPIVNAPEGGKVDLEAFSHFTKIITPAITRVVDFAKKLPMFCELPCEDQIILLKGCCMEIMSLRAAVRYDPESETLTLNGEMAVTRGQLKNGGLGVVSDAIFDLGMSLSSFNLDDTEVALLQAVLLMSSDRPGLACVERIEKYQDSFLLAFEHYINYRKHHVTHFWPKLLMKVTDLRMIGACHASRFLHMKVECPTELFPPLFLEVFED
PGR (gene 5241), sequence (P06401 whole entry, looked up): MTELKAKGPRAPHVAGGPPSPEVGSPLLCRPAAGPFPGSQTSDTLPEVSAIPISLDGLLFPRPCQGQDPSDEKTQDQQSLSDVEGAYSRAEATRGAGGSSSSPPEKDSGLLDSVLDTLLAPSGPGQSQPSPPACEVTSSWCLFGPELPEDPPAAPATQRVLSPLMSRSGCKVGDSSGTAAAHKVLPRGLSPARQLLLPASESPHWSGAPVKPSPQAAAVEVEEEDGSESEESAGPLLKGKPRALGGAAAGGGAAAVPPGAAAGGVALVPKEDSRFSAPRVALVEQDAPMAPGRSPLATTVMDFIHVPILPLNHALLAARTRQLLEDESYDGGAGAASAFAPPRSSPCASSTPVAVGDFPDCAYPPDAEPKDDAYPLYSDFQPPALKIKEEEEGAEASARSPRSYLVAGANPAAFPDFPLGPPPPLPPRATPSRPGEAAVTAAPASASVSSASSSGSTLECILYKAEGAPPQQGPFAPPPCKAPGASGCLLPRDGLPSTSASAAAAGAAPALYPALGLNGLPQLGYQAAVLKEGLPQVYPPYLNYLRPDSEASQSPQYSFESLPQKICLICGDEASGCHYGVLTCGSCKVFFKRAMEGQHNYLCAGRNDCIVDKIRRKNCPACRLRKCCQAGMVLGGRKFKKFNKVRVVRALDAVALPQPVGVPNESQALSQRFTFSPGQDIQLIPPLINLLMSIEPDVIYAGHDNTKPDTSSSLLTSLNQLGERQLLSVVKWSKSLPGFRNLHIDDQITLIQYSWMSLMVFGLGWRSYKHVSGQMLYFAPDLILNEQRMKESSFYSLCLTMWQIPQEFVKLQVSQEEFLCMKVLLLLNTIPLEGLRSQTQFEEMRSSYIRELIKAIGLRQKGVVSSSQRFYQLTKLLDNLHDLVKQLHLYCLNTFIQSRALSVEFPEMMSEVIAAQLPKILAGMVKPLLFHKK

SMILES: CC(C)(C)c1ccc(O)cc1
- outcome [1]: inactive
- outcome [2]: inactive
- outcome [3]: inactive
- outcome [4]: inactive

SMILES: CCC(C)(C)c1ccc(O)cc1
- outcome [2]: inactive
- outcome [5]: inactive
- outcome [3]: inactive
- outcome [6]: inactive
- outcome [7]: inactive

SMILES: CCOP(=S)(Oc1ccc([N+](=O)[O-])cc1)c1ccccc1 (stereo not drawn)
- outcome [4]: inactive
- outcome [7]: inactive
- AC50 (PGR (gene 5241)): 5.36 µM (active)

SMILES: COC(=O)C(F)(F)C(F)(F)OC(F)(C(F)(F)F)C(F)(F)OC(F)=C(F)F (stereo not drawn)
- outcome [4]: inactive

SMILES: O=P(Oc1ccccc1)(Oc1ccccc1)Oc1ccccc1
- outcome [1]: inactive
- outcome [2]: inactive
- AC50 [4]: 50 µM (active)

SMILES: CCOC(=O)c1ccccc1N
- outcome [8]: inactive
- outcome [9]: inactive
- AC50 [10]: 41.3 µM (active)
- outcome [11]: inactive
- outcome [12]: inactive
- outcome [13]: inactive
- outcome [14]: inactive
- outcome [15]: inactive
- outcome [16]: inactive

SMILES: CCOP(=S)(OCC)SCS(=O)(=O)CC
- AC50 [8]: 39.2 µM (active)
- AC50 [9]: 43 µM (active)
- outcome [10]: inactive
- AC50 [17]: 37.9 µM (active)
- AC50 [11]: 45 µM (active)
- outcome [12]: inactive
- AC50 [13]: 33.5 µM (active)
- outcome [14]: inactive
- outcome [15]: inactive
- outcome [16]: inactive
- AC50 [18]: 45.4 µM (active)

SMILES: c1ccc2c(c1)sc1ccccc12
- outcome [4]: inactive
- outcome [7]: inactive

SMILES: CCOP(=S)(OCC)SCSCC
- outcome [4]: inactive
- outcome [7]: inactive

SMILES: O=S(=O)(F)C(F)(F)C(F)(F)C(F)(F)C(F)(F)C(F)(F)C(F)(F)C(F)(F)C(F)(F)F
- outcome [4]: inactive

SMILES: CCOC(=O)c1ccccc1C(=O)OCC
- outcome [8]: inactive
- outcome [9]: inactive
- outcome [10]: inactive
- outcome [11]: inactive
- outcome [12]: inactive
- outcome [13]: inactive
- outcome [15]: inactive
